Data published in PubChem BioAssay (Tox21).
“And” between values parts separate entries of the source, which are not always exact repeats. Identical values can stand only once. Results filed as inconclusive are left out. Entries that show only a call come without a potency. The source holds several records for some structures; these can differ, active in one and inactive in another. The source made the active and inactive calls. Calls follow the shape of the dose curve; as a rule, active = well fitted activation curve with a large enough effect in the repeat runs; inconclusive = weak or mixed curves; inactive = flat fitted curve, though single readings scatter.
Potency is read from the fitted curve at half-maximal effect.

Experiment: A CellTox Green Cytotoxicity Assay to monitor cytotoxicity in HepG2 cells - 32 hour (AID 1224883); also: nearly all actives have a fitted effect of over 50% in size
Details: CellTox Green fluorescence; series mostly up to 76.8 µM; cytotoxicity increase: at the top concentration
Source text: National Center for Advancing Translational Sciences [NCATS]
NIH Chemical Genomics Center [NCGC]
U.S. Environmental Protection Agency [EPA]
National Institutes of Environmental Health Sciences [NIEHS]
National Toxicology Program [NTP]
Cell-based models are critical for drug discovery. Determining the natural cytotoxic effects resulting from test compounds is an essential research activity. A CellTox Green Cytotoxicity Assay to monitor cytotoxicity in real time of continues cell culture during 40 hours of the compound treatment was used to screen Tox21 10K library compounds in HepG2 cells. CellTox Green Cytotoxicity Assay is a nonlytic, homogeneous, biofluorescent method to measure cytotoxicity in cell culture after experimental manipulation. The assay system uses a proprietary asymmetric cyanine dye that is excluded from viable cells but preferentially stains the dead cell's DNA. […] Viable cells produce no appreciable increases in fluorescence. Therefore, the fluorescence signal produced by the binding interaction with dead cell DNA is proportional to cytotoxicity.
The mixture of HepG2 cell suspension and reagents were dispensed at 600cells/6 ul/well in 1536-well tissue culture treated black solid bottom plates using a Multidrop dispenser. After the assay plates were incubated at a 37 C/5% CO2 incubator for 5 hours, 23 nL of compounds dissolved in DMSO, positive and negative controls was transferred to the assay plate by a pintool work station. The plates were incubated at 37 C for 40 hours. The fluorescence intensity were measured at 0h, 8h, 16h, 24h, 32h and 40h time points using ViewLux plate reader during compound treatment.
For `C=CC(=O)NC(C)(C)CS(=O)(=O)O`, the Potency was “inactive and 24.5 µM (active)”. In the case of `C=C(C)C(N)=O`, the Potency is reported as “inactive”. For `CCc1cc(C(N)=S)ccn1`, the Potency was “inactive”. With `CCCCCCCCOc1ccc(C(=O)c2ccccc2)c(O)c1` the Potency was “inactive”. With `CN(C)C=O` the Potency was “inactive”. With `COc1ccc(C(=O)c2ccccc2)c(O)c1` the Potency was “inactive”. With `Cc1ccc(O)c(-n2nc3ccccc3n2)c1` the Potency was “inactive”. In the case of `N[C@@H](Cc1c[nH]c2ccc(O)cc12)C(=O)O`, the Potency is reported as “inactive”. With `Cc1cccc(Nc2cc(Cl)nc(SCC(=O)O)n2)c1C` the Potency was “inactive”. With `Cc1c(N(C)CS(=O)(=O)O)c(=O)n(-c2ccccc2)n1C` the Potency was “inactive”. With `COc1ccccc1O` the Potency was “inactive”. With `OCCCc1ccccc1` the Potency was “inactive”. With `CC(C)=CCC/C(C)=C/CO` the Potency was “inactive”. With `CC1=NN(c2ccccc2)C(=O)C1` the Potency was “inactive”. In the case of `COC(=O)C1CCC(C(=O)OC)CC1` (stereo not given), the Potency is reported as “inactive”. For `O=C(O)CN(CC(=O)O)CC(=O)O`, the Potency was “inactive”. For `C=CCOC(=O)CC(C)C`, the Potency was “inactive”. In the case of `C[C@]12CC[C@@H]3c4ccc(O)cc4C[C@@H](CCCCCCCCCS(=O)CCCC(F)(F)C(F)(F)F)[C@H]3[C@@H]1CC[C@@H]2O` (stereo not given in full), the Potency is reported as “inactive”. For `C#C[C@]1(O)CC[C@H]2[C@@H]3CCC4=CC(=O)CC[C@@H]4[C@H]3CC[C@@]21CC`, the Potency was “inactive and 43.6 µM (active)”. In the case of `COc1cc(C=O)ccc1O`, the Potency is reported as “inactive”. In the case of `CC(=O)/C=C/C1=C(C)CCCC1(C)C`, the Potency is reported as “inactive”. For `CCOC(=O)C(C)(C)Oc1ccc(Cl)cc1`, the Potency was “inactive”. For `CCCCOCCOCCOC(C)=O`, the “cytotoxicity increase” value was -0.835% (inactive). With `CN/C(=C\[N+](=O)[O-])NCCSCc1ccc(CN(C)C)o1` the Potency was “inactive”. With `CCCCCCCCCCCCCC(=O)OC(C)C` the Potency was “inactive”. In the case of `COc1ccc(O)cc1`, the Potency is reported as “inactive”. In the case of `O=C(O)CCCCC1CCSS1` (stereo not given), the Potency is reported as “inactive”. In the case of `CCCCOCCOCCSC#N`, the Potency is reported as “inactive”. With `Cc1cccc(C)c1O` the Potency was “inactive”. With `CCCCC/C(C=O)=C\c1ccccc1` the Potency was “inactive”. With `CC(=O)CCC(C)C` the Potency was “inactive and 38.9 µM (active)”. For `N[C@@H](Cc1c[nH]c2ccccc12)C(=O)O`, the Potency was “inactive”. In the case of `NC(=O)OCC(COC(N)=O)c1ccccc1`, the “cytotoxicity increase” value is reported as -6.84% [at 35.3 µM] (inactive). In the case of `CCCCOC(=O)CCCCCCCCC(=O)OCCCC`, the Potency is reported as “inactive”. For `C#C[C@]1(O)CC[C@H]2[C@@H]3CCc4cc(O)ccc4[C@H]3CC[C@@]21C`, the Potency was 21.7 µM (active) and 43.6 µM (active). With `O=C1CCCCCN1` the “cytotoxicity increase” value was -0.834% (inactive). For `NCCNc1cccc2ccccc12`, the Potency was 53.6 µM (active) and inactive. With `CCN1CCCC1=O` the Potency was “inactive”. With `C[C@]12C=CC(=O)C=C1CC[C@@H]1[C@@H]2C(=O)C[C@@]2(C)[C@H]1CC[C@]2(O)C(=O)CO` the Potency was “inactive”. With `CO[C@H]1C=CO[C@@]2(C)Oc3c(C)c(O)c4c(O)c(c(/C=N/N5CCN(C)CC5)c(O)c4c3C2=O)NC(=O)/C(C)=C\C=C[C@H](C)[C@H](O)[C@@H](C)[C@@H](O)[C@@H](C)[C@H](OC(C)=O)[C@@H]1C` the Potency was “inactive”.
